Measured values as given in the supplement of paper PMC8728848.
Only a selection was taken, and the strongest signals are over-represented in it overall.

What was measured:
Assay in all cases: glycan array binding signal (z-score within array); higher = stronger binding
Settings in all cases: glycan notation: IUPAC condensed, linker removed
[1] = molecular target: Fuc(a1-2)Gal(b1-4)Fuc(a1-3)]GlcNAc(b1-2)Man(a1-3)[Fuc(a1-2)Gal(b1-4)[Fuc(a1-3)]GlcNAc(b1-2)Man(a1-6)]Man(b1-4)GlcNAc(b1-4)GlcNAc
Summary of the method: (§1)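 Glycan array data were curated from 3228 arrays in the Consortium for Functional Glycomics database and kept only where the protein sequence was available. Glycan names were converted to IUPAC-condensed notation, and columns mapping to the same glycan were averaged. The binding signal is a within-array Z-score, averaged across arrays of the same protein sequence at different concentrations or buffers and across linkers. Negative Z-scores can be read as non-binding.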

[2] = molecular target: Fuc(a1-2)Gal(b1-4)GlcNAc(b1-3)[Fuc(a1-3)[Gal(b1-4)]GlcNAc(b1-6)]Gal(b1-4)Glc
Summary of the method: as §1

[3] = molecular target: Fuc(a1-2)Gal(b1-4)[Fuc(a1-3)]GlcNAc(b1-3)Gal(b1-4)[Fuc(a1-3)]GlcNAc
Summary of the method: as §1

[4] = molecular target: Fuc(a1-2)[Gal(a1-3)]Gal(b1-3)GlcNAc(b1-6)GalNAc
Summary of the method: as §1

[5] = molecular target: Fuc(a1-2)[Gal(a1-3)]Gal(b1-4)GlcNAc(b1-2)Man(a1-3)[Fuc(a1-2)[Gal(a1-3)]Gal(b1-4)GlcNAc(b1-2)Man(a1-6)]Man(b1-4)GlcNAc(b1-4)[Fuc(a1-6)]GlcNAc
Summary of the method: as §1

[6] = molecular target: Fuc(a1-2)[Gal(a1-3)]Gal(b1-4)GlcNAc(b1-3)GalNAc
Summary of the method: as §1

[7] = molecular target: Fuc(a1-2)[Gal(a1-3)]Gal(b1-4)[Fuc(a1-3)]GlcNAc(b1-3)GalNAc
Summary of the method: as §1

[8] = molecular target: Fuc(a1-3)[Gal(b1-4)]GlcNAc
Summary of the method: as §1

[9] = molecular target: Gal(a1-3)Gal(b1-3)GlcNAc(b1-6)GalNAc
Summary of the method: as §1

[10] = molecular target: Gal(a1-3)[Gal(a1-4)]Gal(b1-4)GlcNAc
Summary of the method: as §1

Gal(a1-4)GlcNAc = molecular target: Gal(a1-4)GlcNAc
Summary of the method: as §1

Gal(a1-6)Glc = molecular target: Gal(a1-6)Glc
Summary of the method: as §1

[11] = molecular target: Gal(b1-3)[Fuc(a1-4)]GlcNAc(b1-3)Gal(b1-3)[Fuc(a1-4)]GlcNAc
Summary of the method: as §1

[12] = molecular target: Gal(b1-4)GlcNAc(b1-2)Man(a1-3)[Gal(b1-4)GlcNAc(b1-2)Man(a1-6)][GlcNAc(b1-4)]Man(b1-4)GlcNAc(b1-4)[Fuc(a1-6)]GlcNAc
Summary of the method: as §1

[13] = molecular target: Gal(b1-4)GlcNAc(b1-2)Man(a1-6)Man(b1-4)GlcNAc(b1-4)GlcNAc
Summary of the method: as §1

[14] = molecular target: Gal(b1-4)GlcNAc(b1-3)Gal(b1-3)GlcNAc
Summary of the method: as §1

[15] = molecular target: Gal(b1-4)GlcNAc(b1-6)Gal(b1-4)GlcNAc
Summary of the method: as §1

[16] = molecular target: Gal3S(b1-4)[Fuc(a1-3)]Glc6S
Summary of the method: as §1

Gal3S6S(b1-4)GlcNAc6S = molecular target: Gal3S6S(b1-4)GlcNAc6S
Summary of the method: as §1

Gal6S(b1-4)GlcNAc6S = molecular target: Gal6S(b1-4)GlcNAc6S
Summary of the method: as §1

[17] = molecular target: GalNAc(a1-3)GalNAc(b1-3)Gal(a1-4)Gal(b1-4)GlcNAc
Summary of the method: as §1

GalNAc(b1-6)GalNAc = molecular target: GalNAc(b1-6)GalNAc
Summary of the method: as §1

GalNAc4S6S(b1-4)GlcNAc = molecular target: GalNAc4S6S(b1-4)GlcNAc
Summary of the method: as §1

[18] = molecular target: GlcNAc(b1-2)Man(a1-3)[GlcNAc(b1-2)Man(a1-6)]Man(b1-4)GlcNAc(b1-4)[Fuc(a1-6)]GlcNAc
Summary of the method: as §1

[19] = molecular target: GlcNAc(b1-3)Gal(b1-4)GlcNAc(b1-3)Gal(b1-4)GlcNAc(b1-2)[GlcNAc(b1-3)Gal(b1-4)GlcNAc(b1-3)Gal(b1-4)GlcNAc(b1-6)]Man(a1-6)[GlcNAc(b1-3)Gal(b1-4)GlcNAc(b1-3)Gal(b1-4)GlcNAc(b1-2)Man(a1-3)]Man(b1-4)GlcNAc(b1-4)[Fuc(a1-6)]GlcNAc
Summary of the method: as §1

[20] = molecular target: GlcNAc(b1-3)Gal(b1-4)GlcNAc(b1-3)[GlcNAc(b1-3)Gal(b1-4)GlcNAc(b1-3)]GalNAc
Summary of the method: as §1

[21] = molecular target: GlcNAc(b1-4)[GlcNAc(b1-6)]GalNAc
Summary of the method: as §1

[22] = molecular target: Man(a1-2)Man(a1-3)[Man(a1-6)]Man(a1-6)[Man(a1-2)Man(a1-3)]Man(b1-4)GlcNAc(b1-4)GlcNAc
Summary of the method: as §1

[23] = molecular target: Man(a1-3)[Man(a1-6)]Man(b1-4)GlcNAc(b1-4)[Fuc(a1-6)]GlcNAc
Summary of the method: as §1

[24] = molecular target: Neu5Ac(a2-3)Gal(b1-3)GalNAc(b1-4)Gal(b1-4)Glc
Summary of the method: as §1

B1: Endo180d1-D4 (Homo sapiens), Q9UBG0 (protein)
chain: MGPGRPAPAPWPRHLLRCVLLLGCLHLGRPGAPGDAALPEPNVFLIFSHGLQGCLEAQGGQVRVTPACNTSLPAQRWKWVSRNRLFNLGTMQCLGTGWPGTNTTASLGMYECDREALNLRWHCRTLGDQLSLLLGARTSNISKPGTLERGDQTRSGQWRIYGSEEDLCALPYHEVYTIQGNSHGKPCTIPFKYDNQWFHGCTSTGREDGHLWCATTQDYGKDERWGFCPIKSNDCETFWDKDQLTDSCYQFNFQSTLSWREAWASCEQQGADLLSITEIHEQTYINGLLTGYSSTLWIGLNDLDTSGGWQWSDNSPLKYLNWESDQPDNPSEENCGVIRTESSGGWQNRDCSIALPYVCKKKPNATAEPTPPDRWANVKVECEPSWQPFQGHCYRLQAEKRSWQESKKACLRGGGDLVSIHSMAELEFITKQIKQEVEELWIGLNDLKLQMNFEWSDGSLVSFTHWHPFEPNNFRDSLEDCVTIWGPEGRWNDSPCNQSLPSICKKAGQLSQGAAEEDHGCRKGWTWHSPSCYWLGEDQVTYSEARRLCTDHGSQLVTITNRFEQAFVSSLIYNWEGEYFWTALQDLNSTGSFFWLSGDEVMYTHWNRDQPGYSRGGCVALATGSAMGLWEVKNCTSFRARYICRQSLGTPVTPELPGPDPTPSLTGSCPQGWASDTKLRYCYKVFSSERLQDKKSWVQAQGACQELGAQLLSLASYEEEHFVANMLNKIFGESEPEIHEQHWFWIGLNRRDPRGGQSWRWSDGVGFSYHNFDRSRHDDDDIRGCAVLDLASLQWVAMQCDTQLDWICKIPRGTDVREPDDSPQGRREWLRFQEAEYKFFEHHSTWAQAQRICTWFQAELTSVHSQAELDFLSHNLQKFSRAQEQHWWIGLHTSESDGRFRWTDGSIINFISWAPGKPRPVGKDKKCVYMTASREDWGDQRCLTALPYICKRSNVTKETQPPDLPTTALGGCPSDWIQFLNKCFQVQGQEPQSRVKWSEAQFSCEQQEAQLVTITNPLEQAFITASLPNVTFDLWIGLHASQRDFQWVEQEPLMYANWAPGEPSGPSPAPSGNKPTSCAVVLHSPSAHFTGRWDDRSCTEETHGFICQKGTDPSLSPSPAALPPAPGTELSYLNGTFRLLQKPLRWHDALLLCESHNASLAYVPDPYTQAFLTQAARGLRTPLWIGLAGEEGSRRYSWVSEEPLNYVGWQDGEPQQPGGCTYVDVDGAWRTTSCDTKLQGAVCGVSSGPPPPRRISYHGSCPQGLADSAWIPFREHCYSFHMELLLGHKEARQRCQRAGGAVLSILDEMENVFVWEHLQSYEGQSRGAWLGMNFNPKGGTLVWQDNTAVNYSNWGPPGLGPSMLSHNSCYWIQSNSGLWRPGACTNITMGVVCKLPRAEQSSFSPSALPENPAALVVVLMAVLLLLALLTAALILYRRRQSIERGAFEGARYSRSSSSPTEATEKNILVSDMEMNEQQE
[1]
  glycan array binding signal (z-score): 4.92
[2]
  glycan array binding signal (z-score): 2.16
[3]
  glycan array binding signal (z-score): 1.23
[4]
  glycan array binding signal (z-score): 0.628
[5]
  glycan array binding signal (z-score): -0.162
[6]
  glycan array binding signal (z-score): 0.423
[7]
  glycan array binding signal (z-score): 4.86
[8]
  glycan array binding signal (z-score): -0.373
[9]
  glycan array binding signal (z-score): 0.29
[10]
  glycan array binding signal (z-score): 0.096
Gal(a1-4)GlcNAc
  glycan array binding signal (z-score): -0.552
Gal(a1-6)Glc
  glycan array binding signal (z-score): 0.11
[11]
  glycan array binding signal (z-score): 3.87
[12]
  glycan array binding signal (z-score): -1.03
[13]
  glycan array binding signal (z-score): 0.463
[14]
  glycan array binding signal (z-score): 0.375
[15]
  glycan array binding signal (z-score): -1.39
[16]
  glycan array binding signal (z-score): 0.973
Gal3S6S(b1-4)GlcNAc6S
  glycan array binding signal (z-score): 4.83
Gal6S(b1-4)GlcNAc6S
  glycan array binding signal (z-score): 2.48
[17]
  glycan array binding signal (z-score): -0.306
GalNAc(b1-6)GalNAc
  glycan array binding signal (z-score): -0.31
GalNAc4S6S(b1-4)GlcNAc
  glycan array binding signal (z-score): 3.2
[18]
  glycan array binding signal (z-score): 5.6
[19]
  glycan array binding signal (z-score): 4.5
[20]
  glycan array binding signal (z-score): -0.76
[21]
  glycan array binding signal (z-score): -1.12
[22]
  glycan array binding signal (z-score): -0.036
[23]
  glycan array binding signal (z-score): 0.638
[24]
  glycan array binding signal (z-score): -3.76
